Test results: PubChem BioAssay (NCI)
Compounds without any hit were thinned out: in the full panel of roughly 83,000, 20% have a hit.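 The test compound was applied at a single concentration to cells in 96-well plates for 48 hours, and percent growth was recorded.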 Unmarked numbers belong to inactive results. The source made the active and inactive calls. How the source made its calls: active means growth percent below 10; inactive means the rest.

Test system: HL-60(TB) leukemia
Test: NCI-60 one-dose screen, 48 h (100 = growth as untreated, 0 = no growth, -100 = all killed)
Conditions: 10 µM unless noted

| Structure (SMILES) | growth |
| --- | --- |
| CCNCC(C)(C)O | 102% |
| O=C(O)c1ccccc1C(=O)c1ccc(I)cc1 | 93.1% |
| Cc1ccc([N+](=O)[O-])cc1Br | 80.6% |
| NCCCNc1nc2ccccc2c2c(=O)c3cc(OC(F)(F)F)ccc3sc12 | -41.5% (active) |
| C=C1C(=O)O[C@H]2[C@H]1CC/C(COC(=O)c1cc3cc(OC)ccc3[nH]1)=C\CC[C@@]1(C)O[C@@H]21 | -34.5% (active) |
| O=c1c(F)cn(Cc2ccccc2CCl)c(=O)n1Cc1ccccc1CCl | -63.6% (active) |
| CC(C)(C)C(CCc1ccc(Cl)cc1)N1CCN(C2CCCCC2)CC1 (stereo unspecified) | 48.2% |
| CCCCn1c(Cc2ccc(OC)cc2)nc2cc(OC)c(OC)cc2c1=O | 79.3% |
| C=CCn1c(=O)c2cnc(Nc3ccc(N4CCN(C)CC4)cc3)nc2n1-c1cccc(C(C)(C)O)n1 | -22.4% (active) |
| N#Cc1ccc(C(=O)CSc2nccc(Nc3ccc(C(=O)O)cc3)n2)cc1 | 99.5% |
| CC(=O)Nc1nc(C)c(C(=O)NNC(=O)Nc2ccccc2)s1 | 108% |
| CC(=O)/C=C/c1cc2cc(Cl)ccc2[nH]c1=O | 54.5% |
| CN(C)c1ccc(CNC(C(=O)c2ccccc2)c2ccccc2)cc1 (stereo unspecified) | 97.1% |
| Cn1c2c(c3ccccc31)CCN1C[C@@H]3CCCC[C@H]3C[C@@H]21 | 2.52% (active) |
| Cc1ccc(/C=C/C(=N/N=C(N)N)c2ccccc2)cc1 | 7.52% (active) |
| Nc1nc(OCc2ccccc2)c2[nH]cnc2n1 | 62.7% |
